# Source: ChEMBL document CHEMBL4513216, “Probing the Open Global Health Chemical Diversity Library for Multistage-Active Starting Points for Next-Generation Antimalarials” (ACS Infect Dis, 2020)
# Among all 68,000 compounds or so, about 2,700 (4%) showed an effect of 50% or more. This excerpt belongs to a sample that is enriched for strong results.
# Test system: Plasmodium berghei
# Test: Screen against P. berghei liver stage (PbLuc), transformed with Luciferase, at 2uM
# Assay type: functional, HepG2
# Conditions: tested at 2 uM
row,Structure (SMILES),INHIBITION [%]
1,O=C(NCc1ccccn1)C1CN(c2nc3ccccc3s2)CCN1 (centres undefined),56.21
2,CC(C)C(=O)NC1COC2(CCN(C(=O)c3ccc[nH]3)CC2)C1 (centres undefined),25.46
3,CCc1nc(C2CCCN2C(=O)c2ccc(N(C)C)nn2)no1 (centres undefined),5.91
4,CC(C)(C)c1cnc(CN2C(=O)CC3(CCSC3)C2=O)o1 (centres undefined),53.99
5,CCc1nnc(C(C)N(C)Cc2c(C)nn(-c3ccccc3)c2C)o1 (centres undefined),63.1
6,Cc1ccc(SCCCNC(=O)c2cn(C3CCC(N)CC3)nn2)cc1 (centres undefined),18.63
7,CC(C)n1ccc(C(=O)NCC(O)c2c(Cl)cccc2Cl)n1 (centres undefined),-6.2
8,CC(=O)Nc1nc(C2CCN(C(=O)C3CCC3)CC2)cs1,-49.56
9,COCC(=O)N(CCC(=O)OC)CC1CCCO1 (centres undefined),10.4
10,CS(=O)(=O)NCCCN1CCCC1c1cccc(Br)c1 (centres undefined),-8.52
11,CCC(=O)N1CCC2(CC1)CC(N1CCOCC1)c1cc(C)ccc12 (centres undefined),48.17
12,CN(CCc1ccccn1)C(=O)c1cn2c(n1)CNCC2,25.55
13,CN1CCCC(CCC(=O)N2CCc3sc(C(=O)N(C)C)cc3C2)C1 (centres undefined),74.44
14,c1cc(CCNc2ccc(CC3CCNC3)cn2)ccn1 (centres undefined),-6.19
15,COc1ccc2c3c1CN(C(C)=O)CC3=CC(C)(C)CO2,22.01
16,COc1ccc(C2=Nn3c(CCN)nnc3-c3ccccc3C2)cc1,54.73
17,COc1ccc(C[C@H]2CN(C(=O)c3ccc(C)nc3)CC[C@@H]2OC)cc1,15.57
18,CC(=O)c1c(C)nn(S(=O)(=O)c2ccc(C)cc2)c1C,39.45
19,O=C(c1ccncc1)N1CCc2onc(CN3CCCC3)c2C1,37.35
20,Cc1nc(-c2ccccc2C)n(CC(=O)NC(C)C2CC2)n1 (centres undefined),12.66
21,C=C(C)COc1cccc(C(=O)N(C)C(C)c2c(C)n[nH]c2C)c1 (centres undefined),-10.92
22,O=C(Nc1cc(CCC2CCN(CCO)CC2)ccn1)c1ccccn1,35.19
23,COc1ncccc1CN1CCC2(CC1)CC(OCC1CC1)CO2 (centres undefined),-23.93
24,Cc1ccc(-c2nc(CN3CCc4nn(C)c(=O)cc4C3)co2)cc1,62.46
25,CN(Cc1ccc(F)cc1)CC1(O)CCN(C(=O)c2ccsc2)C1 (centres undefined),47.4
26,CCc1ncncc1C(=O)NCCNS(=O)(=O)c1ccccc1,48.68

row,Structure (SMILES),INHIBITION [%]
1,Cc1nnc(CN(Cc2cccc(Br)c2)C2CC2)o1,-21.25
2,Cc1nccn1CC1CCN(C(=O)c2ccccc2)CC1,-78.75
3,Cc1nn(C)c(Cl)c1C1CCCN1C(=O)c1ccc(O)nc1 (centres undefined),-36.73
4,COc1ccc(C2SCC(=O)Nc3ccsc32)cc1OC (centres undefined),7.62
5,CC(C)c1nc(CSc2nnc(-c3cccs3)n2CC(N)=O)no1,51.4
6,COc1ccc2nnc(CCC(=O)Nc3nc4c(s3)CCCC4)n2n1,21.57
7,CS(=O)(=O)c1ccccc1N[C@@H]1c2ccccc2C[C@@H]1O,54.29
8,COc1ccc(CC(=O)N2CCCC(n3nc(C)cc3C)C2)cc1F (centres undefined),6.3
9,CCCN1CCN(S(=O)(=O)c2ccccc2OC)[C@H]2CS(=O)(=O)C[C@H]21,52.45
10,Cc1ccc(OCC2CCCN(C(=O)Cn3ccccc3=O)C2)cc1 (centres undefined),45.14
11,CCn1cnnc1CCNC(=O)c1ccc(Br)cc1F,-13.8
12,CN1CCN(S(=O)(=O)c2ccc(C(=O)N3CC[C@@H](O)C3)cc2)CC1=O,-27.61
13,CN(Cc1ccc(F)cc1C#N)CC(F)(F)F,4.12
14,CN(C)CCNC(=O)c1cnc2c(c1)nc(-c1ccccc1Cl)n2C,-1.73
15,c1cncc(COCC2CNCc3nccn3C2)c1 (centres undefined),38.49
16,CC(C)n1nc2c(cc1=O)CN(CCOc1ccc(C#N)cc1)CC2,9.8
17,CCN(Cc1ccco1)C(C)c1nc(C(C)(C)C)no1 (centres undefined),33.78
18,CC(C)C(C)(C#N)NC(=O)Cn1cc(Cl)cn1 (centres undefined),26.74
19,Cc1nc(O)c2c(n1)CCN(Cc1cc(C)sc1C)CC2,-0.21
20,CN1CCN(C(=O)c2cc3sccc3n2Cc2ccccc2F)CC1,-10.78
21,CC(C)(CNC1CCCN(Cc2ccccc2F)C1)CN1CCOCC1 (centres undefined),18.22
22,CCCNC(=O)NCc1nc(C)c(C)o1,22.34
23,O=C1N(Cc2ccc(F)c(F)c2)CCCC12CCN(C1CCCC1)C2 (centres undefined),23.18
24,COc1ccc2[nH]c3c(c2c1)CN(c1cc(NCCO)nc(N)n1)CC3,13.24
25,Cc1noc(CN(CCO)Cc2cc(Br)ccc2F)n1,-18.92
26,Cc1csc(N2CCN(C(=O)C(C)n3cncn3)CC2)n1 (centres undefined),4.18

row,Structure (SMILES),INHIBITION [%]
1,Cc1cc(CN(C)C(=O)c2ccc(F)c(C(F)(F)F)c2)no1,46.52
2,COc1c[nH]c(C(=O)Nc2nc(C)cs2)cc1=O,79.68
3,COc1ccccc1NC(=O)c1[nH]nc(C(C)C)c1Br,-2.93
4,CC(C)=CCC/C(C)=C/CN1CCN(C)C2(CCNC(=O)CC2)C1 (centres undefined),43.94
5,Cc1sc(-c2ccco2)nc1C(=O)N(CC1CCOC1)C1CC1 (centres undefined),-33.43
6,O=C(Nc1ccccn1)N(CCO)Cc1ccsc1,58.49
7,CNC(=O)COC1COC2(CCN(c3ccc(C#N)cc3)CC2)C1 (centres undefined),14.97
8,CCN1CCOCC2(CCCN(C(=O)c3cccc(O)c3)C2)C1 (centres undefined),24.36
9,COCC(=O)N1CCCC(C(=O)N(C)CCn2ccnc2C)C1 (centres undefined),46.04
10,Cc1nc(C)n(CC2CCCCN2c2ccnc(-c3ccccc3)n2)n1 (centres undefined),-22.89
11,Cn1cc(CN2CCC3(CC2)CN(C(=O)c2cnccn2)CCO3)cn1,2.22
12,CCCN1CCN(Cc2cccc(OC(C)C)c2)[C@H]2CS(=O)(=O)C[C@H]21,5.86
13,COc1cccc2cc(CNC(=O)N3CCC(N4CCCC4)C3)oc12 (centres undefined),25.35
14,Cc1cccc(N2CC[C@H]3[C@H]2CCN3C(=O)c2cnn(C)c2)n1,3.56
15,CNC(=O)c1nn(C)cc1NC(=O)C(C)n1ncc(Cl)c1C (centres undefined),-11.07
16,COc1cc(N2CCC3(CCCN(C(=O)c4cccnc4)C3)C2)ncn1 (centres undefined),-15.29
17,CC(NC(=O)Nc1ccc(F)c(F)c1)c1nc[nH]n1 (centres undefined),-5.51
18,COC(=O)c1ccc(N2CCN(C(=O)c3cnn(C)c3)C(C)C2)cc1 (centres undefined),47.57
19,Cc1cnc(CN2CCOC(CNc3cccnn3)C2)cn1 (centres undefined),18.31
20,O=C(CCS(=O)(=O)C1CCCC1)NCc1ccccc1Cn1cncn1,31.57
21,CCc1cnc(CNC(=O)NCCc2ccc(O)cc2)s1,47.59
22,CN(C)C(C(=O)N1CCC(CCO)CC1)c1ccccc1F (centres undefined),57.34
23,CC[C@H]1N(CC2CCC2)CCC[C@]12CCC(=O)N2Cc1ccncc1,65.54
24,O=C(c1cc2cc(I)ccc2[nH]1)N1CCC(Nc2cccnn2)CC1,39.72
25,Cc1cccc(C(=O)NCc2ccc(CS(N)(=O)=O)cc2)n1,-45.83
26,CC(C)(C)N1CC(C(=O)NCc2noc(Cc3ccccc3)n2)CC1=O (centres undefined),50.63

row,Structure (SMILES),INHIBITION [%]
1,Cc1ccc(C(C)NC(=O)Cc2c(C)nc3c(c2C)c(=O)[nH]n3C)o1 (centres undefined),-30.5
2,Cc1csc(CCNc2ccc(C#N)cn2)n1,20.29
3,Cc1cnc(CNC(=O)[C@@]23CCO[C@@H]2CCNC3)cn1,62.6
4,CS(=O)(=O)N1CCCC12CCCN(C(=O)c1ccno1)C2 (centres undefined),7.3
5,Cc1ccn2c(F)c(C(=O)N3CCC4(CCC(=O)N(C)C4)CC3)nc2c1,6.81
6,Cc1ccc(S(=O)(=O)Nc2ccc(-n3nnn(C)c3=O)cc2)cc1,-2.66
7,c1ccc2c(c1)SCCC2NCc1ccc(N2CCOCC2)cc1 (centres undefined),15.16
8,CC(C)Nc1nc2c(c(NC3CC3)n1)CCN(Cc1nccn1C)CC2,34.71
9,CCC(=O)N1CCC(Oc2ccc(C(=O)NCCN(C)C)cc2Cl)CC1,51.96
10,COc1ncccc1NC(=O)N1CCC(c2ccc(O)cc2)CC1,-14.28
11,Cc1cc2nc(CO[C@H]3CN(C4CCCCC4)C[C@H]3F)[nH]c2cc1C,18.65
12,Cc1c(C(C)NC2CCOCC2)cnn1-c1ccc(F)cc1F (centres undefined),69.67
13,CCn1c(CC2CCN(C(=O)c3cc(C(C)C)n[nH]3)CC2)n[nH]c1=O,3.06
14,N#Cc1ccc(N2CCCN(CCCn3cncn3)CC2)cc1,-27.36
15,C[C@@H]1CN(C2CCN(c3ccccc3F)CC2)C[C@]1(C)O,43.44
16,Cc1cc(CN2C[C@@H]3CN(C(=O)c4ccsc4)CCO[C@@H]3C2)no1,-89.19
17,COc1ccccc1C1CNCCN1C(=O)c1ccc(F)cc1 (centres undefined),-20.28
18,CCN(Cc1nc(COC)no1)C[C@]1(O)CCCN2CCCC[C@@H]21,21.67
19,CN1CCCC(c2cccc(-c3cccc(Cl)c3)n2)C1 (centres undefined),51.5
20,Cc1noc(CCCNS(=O)(=O)N2CCCC2c2ccco2)n1 (centres undefined),41.52
21,CCCC(=O)Nc1ccc(CC(=O)N(CC)CC2CCCCO2)cc1 (centres undefined),-5.44
22,COCCOc1ccccc1C(=O)N1CCCCC1c1nccs1 (centres undefined),45.75
23,CN(Cc1cccc(F)c1)S(=O)(=O)N1CCOCC1,46.57
24,c1cncc(COCc2nnc3n2CCN(Cc2ccco2)C3)c1,-8.22
25,CN(C(=O)c1ncn2c1CN(C)S(=O)(=O)c1ccccc1-2)C1CC1,60
26,C[C@H](c1ccc(F)cc1)n1c(C2CCN(C)CC2)n[nH]c1=O,72.05
